The whole screen tested about 88,000 compounds, of which about 260 (0.3%) were called active. This is one part of a sample in which actives are shown more often than they occur.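 The calls were made as follows: active = compounds that reduce the energy-transfer binding signal between the protein and its labelled peptide by more than half; inactive = the rest.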
Molecular target: Mothers against decapentaplegic homolog 3 (Homo sapiens) (UniProt P84022)
Assay: Smad3/FoxH1 peptide binding inhibitors, primary screen, biochemical, TR-FRET (AID 630);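 also: 0% = Smad3 plus labelled peptide maximal FRET and 100% = peptide-only background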
Details: TR-FRET Smad3/Dy647-FoxH1 peptide binding, europium anti-His; at 25 µM; stronger effect = higher value

Sequence of Mothers against decapentaplegic homolog 3 (Homo sapiens) (P84022 whole entry, looked up): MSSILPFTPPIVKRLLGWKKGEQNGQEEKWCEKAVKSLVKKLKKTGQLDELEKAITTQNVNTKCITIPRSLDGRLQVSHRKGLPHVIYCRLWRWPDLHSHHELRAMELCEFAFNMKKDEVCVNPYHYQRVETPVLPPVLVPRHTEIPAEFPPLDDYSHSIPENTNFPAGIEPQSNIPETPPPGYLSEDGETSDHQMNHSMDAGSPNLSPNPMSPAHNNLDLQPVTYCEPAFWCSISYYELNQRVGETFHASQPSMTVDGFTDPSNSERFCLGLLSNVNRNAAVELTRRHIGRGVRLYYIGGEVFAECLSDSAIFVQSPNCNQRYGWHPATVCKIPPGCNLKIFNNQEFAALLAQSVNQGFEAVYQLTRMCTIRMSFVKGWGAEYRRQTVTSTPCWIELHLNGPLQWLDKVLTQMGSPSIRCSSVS

inhibition, inactive:
COc1ccc(C(=O)Nc2ccc(CN3CCOCC3)cc2)cc1 11%, Cc1ccc(NC(=O)CSCC(=O)N2CCOCC2)cc1 8.2%, CC(=O)c1ccc(-n2nnnc2SCC(=O)N2CCN(C(=O)c3ccco3)CC2)cc1 6.3%, Cc1ccc(S(=O)(=O)N(C)C2(C)CCS(=O)(=O)C2)cc1 (stereo not drawn) -7.37%, Cc1cc(S(=O)(=O)NC2CCCCC2)ccc1OCC(=O)NCc1cccnc1 8.87%, CC(=O)N1CCCc2cc(S(=O)(=O)CCC(=O)N3CCN(c4ccccc4)CC3)ccc21 3.39%, O=C(Cc1c(O)c2ccccc2[nH]c1=O)NCc1ccccc1 7.06%, COc1cccc(N=c2oc3c(C)ncc(CO)c3cc2C(N)=O)c1 10.9%, Cn1cc(S(=O)(=O)N2CCN(c3ccc(F)cc3)CC2)c(=O)n(C)c1=O -0.19%, N#C/C(=C\c1ccccc1)c1n[nH]c(Cn2cncn2)n1 8.55%, CC1CCCCC1NC(=O)C1CCCN1S(=O)(=O)c1cccc2nsnc12 (stereo not drawn) -19.4%, CCOC(=O)C1=C(C)NC(SC)=NC1c1ccccc1 (stereo not drawn) -3.1%, Cc1cc(C)cc(N(CC(=O)N2CC=C(c3ccccc3)CC2)S(=O)(=O)c2c(C)noc2C)c1 -9.86%, COc1ccc(-c2nc3ccccc3n2CCC(C)C)cc1OC -3.34%, COC(=O)c1ccc(Cc2ccccc2)o1 6.44%, Cc1nc(NC(=O)C2CCCCC2)sc1C 10.5%, O=C(NCC(=O)N(Cc1cccs1)C(C(=O)NC1CCCCC1)c1ccco1)c1cccs1 (stereo not drawn) 0.62%, COc1ccc(C2(CNC(=O)C(c3ccccc3)c3ccccc3)CCOCC2)cc1OC 3.2%, CC(C)(C)C(=O)c1cnc(Nc2ccccc2)s1 -2.94%, COc1ccc(S(=O)(=O)N/N=C\c2ccc(OC)c(COc3ccc(C)cc3[N+](=O)[O-])c2)cc1 -3.11%, CCOc1ccc(S(=O)(=O)NCC2CCCO2)cc1 (stereo not drawn) -12%, Cc1nn(Cc2ccccc2)c2c1C(c1ccccc1)C(C#N)=C(N)O2 (stereo not drawn) 5.74%, CCCCCCOc1ccc(OC(=O)c2cccnc2)cc1 0.33%, N#CC1=C(SCc2ccc(C#N)cc2)N=C(N)C(c2nc(-c3ccccc3)cs2)C12CCCCC2 (stereo not drawn) -3.23%, COc1ccc(N/N=C2/CCCCC2=O)cc1 -1.11%, CC(O)CN(Cc1ccc(Cl)cc1)CC(C)O (stereo not drawn) 0.45%, CCOCCCNC(=O)C(NC(=O)CNC(=O)c1ccccc1)c1ccc(C)cc1 (stereo not drawn) -6.68%, COc1ccc(C2=NO[C@@H]3C(=O)N(Cc4ccccc4)C(=O)[C@H]23)cc1OC 4.9%
